Compound activity from PubChem.
Hits are enriched below; roughly 3.3% of the tested compounds scored in any of these assays.
Vaccinia Venus: vaccinia inhibition (Venus reporter) | Vaccinia virus Venus reporter expression, fluorescence | Potency, µM (highest dose often 36.5 µM), without a hit: at the highest dose activity change, negative = inhibition, actives largely listed as inhibitors | 330,000 tested, 0.46% active | AID 720580; calls by dose curve; tested in A549 cells; also: nearly all actives have a fitted effect of over 30% in size
HCV inh: inhibitors of hepatitis C virus infection | Huh7.5.1 HCVcc-Cre infection, luciferase reporter, 44 h | Potency, µM (top dose mostly 41.8 µM), for the others: top-dose activity change, negative = inhibition, actives largely listed as inhibitors | 340,000 tested, 3.4% active; active = well fitted inhibition curve with a large enough effect; inconclusive = small, poorly fitted or top-dose-only effect, or another doubt; inactive = no such curve, though single readings can be large or run the other way
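Whole-lifecycle infectious HCVcc-Cre system; cells 1,000/well, compound then virus (~0.5 moi) added 4 h after plating, 44 h culture. Luciferase read 15 sec following 15 min substrate incubation, room temp.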
VACV mCherry inh: inhibitors of vaccinia virus infection (mCherry reporter signal); Vaccinia virus mCherry reporter infection, fluorescence; 310,000 tested, 0.63% active; AID 720579; Potency, µM (series often up to 36.5 µM), for inactives: at the top dose activity change, negative = inhibition, actives largely listed as inhibitors; calls by dose curve; tested in A549 cells; also: nearly all actives have a fitted effect of over 35% in size
An asterisk follows results filed as active; i = inactive; ? = inconclusive; . = no result given; ! = not active in a repeat; [ ] = dose if it differs, or a comment. % is scaled to controls: 0 for no effect and ±100 for the full control effect; potency is read from the fitted curve at half-maximal effect.

SMILES	Vaccinia Venus	HCV inh	VACV mCherry inh
CCN1CCN(CCCN(Cc2ccco2)C(=S)Nc2ccc(Cl)c(C)c2)CC1	-23%	?	-17%
COc1ccc(C(=O)c2ccc(O)cc2)c(O)c1O	-3%	.	-7%
COc1cccc(O)c1CN1CCC(C(=O)Nc2ccc(-c3cccc(C)c3)cc2)CC1	?	1µM*	-21%
CC(NC(=O)c1ccc([N+](=O)[O-])cc1Cl)C1CC2CCC1C2 (stereo not given)	2%	5%	-11%
CC1=C(C(=O)OC2CCCCCCC2)C(c2ccc(O)cc2)NC(=O)N1 (stereo not given)	-19%	21%	-23%
Cc1nc2ccn(Cc3ccco3)c(=O)c2cc1C(=O)N1CCN(c2ccc(F)cc2)CC1	-7%	.	-11%
CCCCN1CC(c2nc3ccccc3n2CCCCOc2ccccc2C)CC1=O (stereo not given)	-21%	.	-20%
CC(C)c1cc(Br)ccc1OCCCN1C(=O)NC(C)(C)C1=O	.	13µM*	.
CCn1cc(C2=NC(C)(C)CO2)c2ccccc21	.	3.2µM*	.
O=C(c1ccccc1)C(CCC(CN1CCOCC1)C(=O)c1ccccc1)CN1CCOCC1 (stereo not given)	7.9µM*	5.6µM*	.
COc1ccc(CN2CC[C@H]3C=CC[C@@H](C(=O)NCc4cccnc4)[C@H]3C2=O)cc1OC	-4%	.	i
COc1cccc(-c2sc3ccc(OC)cc3c2C#CCC(C)O)c1 (stereo not given)	?	?	-19%
CC1(c2nnc(-c3ccncc3)o2)CC(c2ccc([N+](=O)[O-])cc2)=NO1 (stereo not given)	-13%	?	i
CC(=O)c1cnc2nc(SCc3ccc(Cl)cc3)nn2c1C	-11%	?	-1%
Nc1[nH]c2cc([N+](=O)[O-])ccc2c1-c1ccccn1	56%	13µM*	?
Cc1nn(Cc2ccc(C(=O)NN)o2)c(C)c1Cl	.	13µM*	.
CCCN(CCC)c1ccc(/C=C/c2sc3ccccc3[n+]2CCCCI)cc1	i	.	i
Nc1nc2ccc([N+](=O)[O-])cc2[nH]1	-14%	-5%	i
CN(c1ccccc1)c1nc(C#N)nc(N2CCOCC2)n1	-28%	.	-15%
COc1ccc(CCNC(=O)c2ccc(CNS(=O)(=O)c3cccc(Cl)c3)cc2)cc1OC	-28%	7.9µM*	-17%
COCCC(=O)Nc1ccc2c(c1)CN(C(=O)c1ccc(CSC)o1)CC2	-23%	10µM*	6%
COc1ccc(CCNC(=O)c2cccc(NC(=O)CC3SC(N4CCCCC4)=NC3=O)c2)cc1OC (stereo not given)	-13%	-8%	i
COc1cccc(C(=O)Nc2nc(-c3ccc(S(=O)(=O)N4CCOCC4)cc3)cs2)c1	-26%	10µM*!	-25%
CC1(C)Cc2c(c(N3CCOCC3)nc3sc4c(NCCN5CCOCC5)nnnc4c23)CS1	.	11µM*	.
CCn1c(C(C)NC(C)=O)nc2ccccc21 (stereo not given)	-5%	17%	i
SMILES	Vaccinia Venus	HCV inh	VACV mCherry inh
CCC(=O)N1c2ccc(S(=O)(=O)NC3CCCCC3)cc2CC1C (stereo not given)	.	-11%	.
COc1ccc(CN(C)C(=O)c2cccc(S(=O)(=O)N3CCCc4ccccc43)c2)c(OC)c1OC	.	11µM*	.
CCC(c1nnnn1Cc1ccccc1)N(Cc1ccccc1)Cc1cc2cc(C)ccc2[nH]c1=O (stereo not given)	-20%	.	-21%
COc1ccccc1OC(C)C(=O)Nc1ccccc1C(=O)NCC1CCCO1 (stereo not given)	-17%	-1%	i
Cc1ccc(C(=O)c2c3ccc([N+](=O)[O-])cc3[n+]([O-])n2CCC(N)=O)cc1	?	13µM*	?
COCc1cc(C)nc(OCC(=O)N/N=C/c2ccc(-c3cc([N+](=O)[O-])ccc3C)o2)c1C#N	-10%	-14%	-14%
Cc1cccc(Nc2nc(C)nc3c2oc2ccccc23)c1	.	13µM*	.
O=Cc1cn(-c2ccccc2)nc1-c1ccc(F)cc1	.	0%	.
Cc1csc(=Nc2cccnc2)n1Cc1ccco1	-15%	0.56µM*	-5%
CSc1nc(Sc2ccc(Cl)cc2)c2ccccc2n1	-13%	-11%	-10%
CCSc1ncnc2sc3c(c12)CCC3	.	25µM*	.
CCC(C)CN1C(=O)CN(S(C)(=O)=O)CC1(C)C(=O)NCc1ccccc1 (stereo not given)	-3%	.	?
CC(=O)Nc1ccc(C(=O)OCC(=O)N(c2ccccc2)C2CCS(=O)(=O)C2)cc1 (stereo not given)	.	22%	.
Cc1cc(C(=O)NCc2nc(-c3cccc(NC(=O)c4cc(C)oc4C)c3)oc2C)nc(C)n1	3%	.	-16%
O=C(CC1N=C2c3ccccc3N=C(SCc3ccccc3F)N2C1=O)NCc1cccs1 (stereo not given)	-15%	.	-16%
Cc1nnc(NC(=O)CSc2nc3ccccc3o2)s1	-4%	-2%	-14%
Cc1ccc(Cl)cc1NC(=O)CSc1nc2c(c(=O)[nH]1)CN(Cc1ccccc1)CC2	-1%	.	16%
CCCn1cnc2c(Sc3c([N+](=O)[O-])ncn3C)nc(N)nc21	?	-5%	?
COCCCNc1nc2c(c(=O)n(C)c(=O)n2C)n1Cc1cccc(OC)c1	-30%	?	.
Cn1cc(C(CO)Cc2ccccc2)c2ccccc21 (stereo not given)	-14%	15%	-15%
CCN(CC)S(=O)(=O)c1cccc(NC(=O)c2ccc(Br)cc2)c1	-25%	8.9µM*	?
CCc1cccc(NC(=O)c2cc3c(=O)n(Cc4ccccc4)ccc3nc2C)c1	-17%	.	-7%
COc1ccc(NC(=O)C2CCCN(S(=O)(=O)c3ccc4c(c3)CCCN4C(C)=O)C2)cc1Cl (stereo not given)	-2%	2.5µM*	i
Cc1ccc(OCCCNC2CCCC2)cc1	.	4%	.
C[C@@H](NC(=O)c1nc[nH]c1C(=O)N[C@@H](Cc1ccccc1)C(=O)OC(C)(C)C)c1ccccc1	?	-3%	-1%
SMILES	Vaccinia Venus	HCV inh	VACV mCherry inh
CCc1ccc(-c2csc3ncn(CC)c(=O)c23)cc1	-21%	7%	i
COc1ccccc1C(c1c(N)n(C)c(=O)n(C)c1=O)C(C)[N+](=O)[O-] (stereo not given)	2%	2%	-9%
COc1cccc(-c2nnc3sc(C4CCCCC4)nn23)c1	.	-28%	.
CCCC(=O)Nc1nc(-c2ccc3c(c2)CCN3S(C)(=O)=O)cs1	-24%	13µM*	-14%
COc1ccccc1Cc1c(-c2ccccc2)nc2cc(C)c(Br)c(C)n12	4%	.	-3%
O=C(COc1coc(CN2CCN(c3ccccc3F)CC2)cc1=O)NC1CCCC1	-11%	-19%	-17%
CCOC(=O)c1sc(NC(=O)c2cc(-c3ccc(C)cc3)nc3ccccc23)c(C#N)c1C	-12%	12%	-16%
CN1CCN(Cc2cc(Cl)c3cccnc3c2OC(=O)c2cccs2)CC1	?	?	11µM*
